Measurements as given in PubChem BioAssay (NCI).
This is part of a sample that, as a whole, favours compounds with a hit. Of some 79,000 tested, about 15% had one in any assay. Values without a mark were called inactive. Calls of active or inactive are those of the source. Cut-off read from the data, not from the text of the source: active = growth inhibition above about 70%; inactive = the rest.

Assay: NCI Yeast Anticancer Drug Screen. Data for the wt1 strain (AID 149);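 note: 0% = growth of vehicle-treated wt1 cultures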
Details: S. cerevisiae wt1 strain (SPY 50644) growth inhibition, active compounds read high
Method: Growth inhibition of yeast strains with defined genetic alterations is measured as a screen for potential anti-cancer activity. Selected strains with alterations in DNA damage repair or cell cycle control were exposed to compounds and growth inhibition was measured relative to vehicle treated controls. The strain used in this assay is wt1

SMILES	growth inhibition (at 1.2 µM) [%]	growth inhibition (at 3.7 µM) [%]	growth inhibition (at 11.0 µM)	growth inhibition (at 33.0 µM)	growth inhibition (at 100.0 µM)
CCCCC(CC)C(=O)[O][Sn]([CH2]CCC)([CH2]CCC)[O]C(=O)C(CC)CCCC (stereo not given)	-14	-7	46%	93% (active)	98% (active)
CCCC/C=C/C(C)(C(=O)OCC)C(=O)OCC	-5	-5	-5%	-7%	3%
Clc1ccc2c(c1)N(CCCN1CCCC13CCCCC3)c1ccccc1S2	1	-3	-5%	-5%	-7%
CCCCCCCCCCCC(O)S(=O)(=O)O (stereo not given)	-2	-1	-4%	1%	15%
O=C(NO)Nc1cc(Cl)cc(Cl)c1	-3	-3	80% (active)	99% (active)	98% (active)
Nc1ncnc2c1ncn2C1OC(CO)CC1O (stereo not given)	-25	-10	-4%	54%	87% (active)
COc1oc(C(=O)NC2CCCCC2)c(-c2ccc(Cl)cc2)c1S(=O)(=O)c1ccccc1	-19	-5	68%	91% (active)	87% (active)
S=c1[nH]c2cc3ccccc3cc2[nH]1	-24	-6	6%	3%	2%
